Bioassay records from PubChem.
NPSR antagonist = neuropeptide S receptor (human) antagonism, cAMP; CHO-NPSR cells, cAMP TR-FRET, antagonist mode; 220,000 compounds, 1% hits; Potency, µM (doses to about 38.3 µM), hits mostly inhibitors; Q6W5P4; note: nearly all actives have a fitted effect of over 50% in size
TSHR antagonist = human thyrotropin receptor antagonism. AID 504810. 330,000 compounds, 0.2% hits. TSHR-expressing cells, TSH-stimulated cAMP HTRF, 2 h; active compounds read low. activity change, negative = inhibition, % at 11.5 µM;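 active = activity change below a set negative limit, meaning inhibition stronger than a set level, cut at about -70% in these data; inconclusive = activity change between two set negative limits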
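Freshly harvested TSHR cells receive pin-tooled compound, then EC80 TSH at 4nM final. After 2 hours at 37 deg C, antibody in lysis buffer and cAMP-d2 are added; 30 minutes at ambient temperature precede the HTRF read.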
TCR act = activators of T cell receptors | primary human leukocytes, anti-CD3, IL-2 HTRF, 48 h | 330,000 tested, under 10 active | Potency, µM (doses to about 9.22 µM), actives largely listed as activators
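Using a-CD3 beads without co-stimulation, primary human leukocytes were exposed to compounds for 48 hr. An HTRF IL-2 kit measured the cytokine, with europium-to-d2 energy transfer producing emission at 665nm upon 320nm excitation.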
TRb SRC2 PPI = disrupts binding of human TR beta to SRC2. P10828. TRbeta-SRC2 peptide binding, fluorescence polarization; receptor liganded with 1 µM T3. Potency, µM (titrated, usually from 106 µM), actives largely listed as inhibitors. 280,000 compounds, 0.065% hits. AID 1469; note: nearly all actives have a fitted effect of over 50% in size
Target sequence (P10828 whole entry, looked up): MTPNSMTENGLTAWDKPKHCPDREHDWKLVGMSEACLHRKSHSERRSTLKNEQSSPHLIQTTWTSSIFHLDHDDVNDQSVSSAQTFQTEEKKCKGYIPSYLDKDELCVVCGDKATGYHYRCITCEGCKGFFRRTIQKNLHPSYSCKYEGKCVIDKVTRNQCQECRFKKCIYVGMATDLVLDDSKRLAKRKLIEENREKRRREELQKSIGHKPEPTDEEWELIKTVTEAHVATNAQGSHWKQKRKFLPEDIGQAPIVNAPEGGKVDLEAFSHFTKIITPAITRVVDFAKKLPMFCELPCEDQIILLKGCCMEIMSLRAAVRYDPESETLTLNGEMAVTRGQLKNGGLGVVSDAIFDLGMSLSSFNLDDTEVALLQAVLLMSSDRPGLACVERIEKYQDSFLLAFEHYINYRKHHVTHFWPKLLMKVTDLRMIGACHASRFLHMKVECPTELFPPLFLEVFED
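Read-out is fluorescence polarization (555 nm excitation, 632 nm emission) of a Texas Red SRC2 coactivator peptide; loss of signal reflects blocked binding to human TRb ligand-binding domain in the presence of 1 uM T3.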
FBPA coupling cs = inhibits coupling enzyme system, counter-screen for aldolase hits; coupling enzyme system counterscreen, AmpLite Red fluorescence; activity change, negative = inhibition, % at 58.2 µM, hits read low; 290,000 compounds, 0.67% hits; in the data active = activity change below about -30%
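First, compound is pin-transferred into glyceraldehyde-3-phosphate coupling-enzyme reagent at 57.5 uM final and held 10 min at RT. Next, substrate, coupling system and AmpLite Red are added. After 20 min RT, fluorescence (525/598 nm) is read.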
TexasRed fluor = alters Texas Red total fluorescence, flagging assay interference. AID 1479. TRb/SRC2 Texas Red total fluorescence interference. Potency, µM (highest dose often 106 µM). 280,000 compounds, 0.29% hits; active = well fitted curve in either direction with a large enough effect; inconclusive = small, poorly fitted or top-dose-only effect
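Human TRβ ligand-binding domain (0.6 uM) and Texas Red SRC2 peptide (20 nM) in Tris buffer with 1 uM T3 and 5% DMSO were incubated with pinned compound for 5 hr at ambient temperature. Total fluorescence was computed as S + 2P (555/632 nm).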
Large screens that a line does not name were inactive; ! = not confirmed by another sample; [ ] = remark or other dose. Only some compounds are listed: those with a hit (about 1% of all), similar ones and a draw of the others. Unless noted, calls come from the whole dose curve; as a rule, active = well fitted curve in the direction sought with a large enough effect; inconclusive = small, poorly fitted or top-dose-only effect, or another doubt; inactive = no such curve, though single readings can be large; an effect the other way counts as inactive or inconclusive.

CC(C)NC[C@H](O)c1ccc(O)c(O)c1	FBPA coupling cs -66!
C=CC(=O)NC(C)(C)CS(=O)(=O)O	none (no result: NPSR antagonist, TSHR antagonist, TCR act, FBPA coupling cs)
CCN(Cc1ccccc1)C(=O)c1cc(-c2ccccc2)n[nH]1	none (no result: NPSR antagonist, TSHR antagonist, TCR act, FBPA coupling cs)
Oc1cccc(/C=N/Nc2cc(N3CCCC3)nc(N3CCCC3)n2)c1	FBPA coupling cs -32
Oc1ccc(/C=N/Nc2cc(N3CCCC3)nc(N3CCCC3)n2)cc1	FBPA coupling cs -44
O=C(O/N=C1\CCCCC1c1ccc([N+](=O)[O-])cc1[N+](=O)[O-])c1c(F)cccc1F (configuration not stated)	NPSR antagonist inconclusive, FBPA coupling cs -31
COc1ccc(/C=N/Nc2cc(=O)n(C)c(=O)n2C)cc1OC	FBPA coupling cs -35
COCCCNC(=O)c1ccc(Cn2c(=O)c3ccccc3n(CC(=O)Nc3c(C)cccc3C)c2=O)cc1	none (no result: NPSR antagonist, TSHR antagonist, TCR act, FBPA coupling cs)
O=[N+]([O-])c1cccc(/C([O-])=C(/C(=S)Nc2cccc3ccccc23)[n+]2ccccc2)c1	FBPA coupling cs -42
O=C(O)C1=C(C2CCCCC2)C(=O)c2ccccc21	none (no result: NPSR antagonist, TSHR antagonist, TRb SRC2 PPI, FBPA coupling cs, TexasRed fluor)
O=C(O)c1ccc(C2CCCCC2)cn1	FBPA coupling cs -49
COc1cc(NC(=O)CN2CCN(c3ccc(F)cc3)CC2)cc(OC)c1	none (no result: NPSR antagonist, TSHR antagonist, TCR act, FBPA coupling cs)
COc1ccccc1OCCCn1cc(C#N)c2ccccc21	FBPA coupling cs -32
CCc1nn(CC(=O)N2CCN(c3cccc(C)c3)C(C)C2)c(=O)c2cc3sccc3n12 (configuration not stated)	none (no result: NPSR antagonist, TSHR antagonist, TCR act, FBPA coupling cs)
O=[N+]([O-])c1cccc(C([O-])=C(C(=S)Nc2cccc3ccccc23)[n+]2ccccc2)c1	none (no result: NPSR antagonist, TSHR antagonist, TRb SRC2 PPI, FBPA coupling cs, TexasRed fluor)
COc1ccc(/C=N/Nc2cc(N3CCCC3)nc(N3CCCC3)n2)cc1	NPSR antagonist 13µM, FBPA coupling cs -40
N#Cc1cn(CCCOc2ccccc2)c2ccccc12	none
CCC(NC(C)C)C(O)c1ccc(O)c(O)c1 (configuration not stated)	FBPA coupling cs -53
CCN1C(c2ccccc2)=C(c2ccccc2)S/C1=C\C=C1/SC(=S)N(C)C1=O	none (no result: NPSR antagonist, TSHR antagonist, TRb SRC2 PPI, FBPA coupling cs, TexasRed fluor)
COc1ccc(OC)c(NC(=O)CN(C)S(=O)(=O)c2ccc3[nH]c4c(c3c2)CCCC4)c1	none (no result: NPSR antagonist, TSHR antagonist, TCR act, FBPA coupling cs)
COc1ccc(-c2nc(-c3ccccc3)c(-c3cc([N+](=O)[O-])ccc3C)[nH]2)cc1OC	NPSR antagonist 7.9µM
CCCCn1c(=O)[nH]c2nc3cc(N)ccc3nc2c1=O	FBPA coupling cs -53
COc1ccc(/C=C/C(=O)NNc2cc(=O)n(C)c(=O)n2C)cc1OC	FBPA coupling cs -31
COc1ccc(NC(=O)CN2CCN(Cc3ccc4c(c3)OCO4)CC2)cc1OC	FBPA coupling cs -38
O=C(O)c1ccc2c(c1)C(=O)OC2=O	none (no result: NPSR antagonist, TSHR antagonist, TCR act, FBPA coupling cs)
Oc1ccc(/C=N/Nc2cc(N3CCOCC3)nc(N3CCOCC3)n2)cc1	none (no result: NPSR antagonist, TSHR antagonist, TRb SRC2 PPI, FBPA coupling cs, TexasRed fluor)
COc1cc(C(=O)NC2CC(=O)N(c3cccc(F)c3)C2)cc(OC)c1OC (configuration not stated)	none (no result: NPSR antagonist, TSHR antagonist, TCR act, FBPA coupling cs)
Cc1c(-c2ccccc2)n(-c2ccccc2O)c2nc3c(c(=O)n(C)c(=O)n3C)n12	none (no result: NPSR antagonist, TSHR antagonist, TCR act, FBPA coupling cs)
O=C(CSc1nc(=O)[nH]c2c1CCCC2)Nc1ccc(Cl)c(Cl)c1	none (no result: NPSR antagonist, TSHR antagonist, TCR act, FBPA coupling cs)
CCN1C(c2ccccc2)=C(c2ccccc2)S/C1=C/C=C1\SC(=S)N(C)C1=O	TRb SRC2 PPI inconclusive, TexasRed fluor 18µM[fluorescent]
COc1cc(-c2nnc(SCCOc3ccc(C)c(Cl)c3)o2)cc(OC)c1OC	none (no result: NPSR antagonist, TSHR antagonist, TCR act, FBPA coupling cs)
Cc1ccc(C)c(NC(=O)CSc2cn(CC(=O)N3CCCCC3)c3ccccc23)c1	none (no result: NPSR antagonist, TSHR antagonist, TCR act, FBPA coupling cs)
COc1cccc(CNC(=O)c2cc3cc(C)ccc3n2C)c1	none (no result: NPSR antagonist, TSHR antagonist, TCR act, FBPA coupling cs)
COCCCN1C(=O)c2[nH]nc(-c3ccccc3O)c2C1c1ccc(OC)cc1 (configuration not stated)	none (no result: NPSR antagonist, TSHR antagonist, TCR act, FBPA coupling cs)
CC(C)(C)c1cc(-c2csc(Nc3ccccc3)[n+]2Cc2ccc(C(=O)O)cc2)cc(C(C)(C)C)c1O	NPSR antagonist 13µM
CC1(C)Cc2c(ccc3ccccc23)C2=C(C(=O)N3CCCC3)C(=O)C(=O)N21	FBPA coupling cs -45
CCOc1cc(-c2nc(-c3ccccc3)c(-c3cc([N+](=O)[O-])ccc3C)[nH]2)ccc1O	NPSR antagonist inconclusive (no result: TSHR antagonist)
